Results taken from the supplement of paper PMC6555819.

Experiments:
Assay in all cases: PBM binding z-score (relative to random genomic background probes); higher = stronger binding; sequences stand for … in GC…GCGATTGACAGCGTAGAATGAAGG
[1] = system: FXR:RXRa (NR concentration 270 nM, RXRa partner concentration 90 nM)
Outline: (§1)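 Probes were double-stranded and carried 34-nt variable regions with direct-repeat seeds, single-nucleotide variants, half-site ablations and random human genomic background sequences, printed on custom Agilent 4×180K protein-binding microarrays. Arrays were incubated 1 h with ligand-free nuclear receptor dimers in PBS pH 7.4, 2% milk, 0.02% Triton X-100, 1 mM DTT, 0.2 mg/mL BSA and 0.4 mg/ml salmon testes DNA. Antibodies against each partner (one per run) detected binding, and scanned fluorescence was regression-normalized. Binding z-scores use the random background probes as reference.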

[2] = system: LXRa:RXRa (NR concentration 270 nM, RXRa partner concentration 90 nM)
Outline: as §1

[3] = system: LXRa homodimer (NR concentration 270 nM)
Outline: as §1

[4] = system: LXRb:RXRa (NR concentration 270 nM, RXRa partner concentration 90 nM)
Outline: as §1

[5] = system: LXRb homodimer (NR concentration 270 nM)
Outline: as §1

[6] = system: PPARa:RXRa (NR concentration 270 nM, RXRa partner concentration 90 nM)
Outline: as §1

[7] = system: PPARg:RXRa (NR concentration 180 nM, RXRa partner concentration 90 nM)
Outline: as §1

[8] = system: PPARg:RXRa 270nM:90nM, anti-RXR (NR concentration 270 nM, RXRa partner concentration 90 nM)
Outline: as §1

[9] = system: PPARg:RXRa 30nM:10nM, anti-RXR (NR concentration 30 nM, RXRa partner concentration 10 nM)
Outline: as §1

[10] = system: PPARg:RXRa 90nM:30nM, anti-RXR (NR concentration 90 nM, RXRa partner concentration 30 nM)
Outline: as §1

[11] = system: PPARg:RXRa DBDmut IVT, anti-RXR (DBD mutation: RXRa K156A/R161A, NR concentration 270 nM, RXRa partner concentration 90 nM)
Outline: as §1

[12] = system: PPARg:RXRa IVT, anti-PPARg (NR concentration 270 nM, RXRa partner concentration 90 nM)
Outline: as §1

[13] = system: PPARg DBDmut:RXRa IVT, anti-PPARg (DBD mutation: PPARg1 K132A/R137A, NR concentration 270 nM, RXRa partner concentration 90 nM)
Outline: as §1

[14] = system: PPARg DBDmut IVT, anti-PPARg (DBD mutation: PPARg1 K132A/R137A, NR concentration 270 nM)
Outline: as §1

[15] = system: PPARg homodimer (NR concentration 180 nM)
Outline: as §1

[16] = system: PXR:RXRa (NR concentration 270 nM, RXRa partner concentration 90 nM)
Outline: as §1

[17] = system: PXR homodimer (NR concentration 270 nM)
Outline: as §1

[18] = system: RARa:RXR (NR concentration 270 nM, RXRa partner concentration 90 nM)
Outline: as §1

[19] = system: RARa homodimer (NR concentration 270 nM)
Outline: as §1

[20] = system: RARb:RXRa (NR concentration 270 nM, RXRa partner concentration 90 nM)
Outline: as §1

Sequence	PBM binding z-score [1]	PBM binding z-score [2]	PBM binding z-score [3]	PBM binding z-score [4]	PBM binding z-score [5]	PBM binding z-score [6]	PBM binding z-score [7]	PBM binding z-score [8]	PBM binding z-score [9]	PBM binding z-score [10]	PBM binding z-score [11]	PBM binding z-score [12]	PBM binding z-score [13]	PBM binding z-score [14]	PBM binding z-score [15]	PBM binding z-score [16]	PBM binding z-score [17]	PBM binding z-score [18]	PBM binding z-score [19]	PBM binding z-score [20]
CCTACTTGGCCACGAAAGGTCATTGATTCAGTGA	4.07	5.32	5.29	4.61	1.16	4.46	1.84	3.31	1.01	2.5	1.97	2.14	0.246	0.627	3.9	5.3	1.97	5.51	2.48	4.09
CCAGACAGGTGAGAAGGTAACACAGCCTCGATTA	0.191	0.2	0.0952	0.413	-0.0709	1.1	0.941	0.656	0.112	0.637	1	0.723	-0.672	-0.419	0.988	-0.0224	0.73	0.409	0.978	0.799
ACTATTAGTTGAGACGAGGGCAACCTATAGGTTG	0.678	0.287	-0.0979	0.142	0.336	0.29	0.636	-0.0542	0.31	-0.00139	-0.0527	0.486	1.43	1.25	0.36	1.39	0.585	1.09	0.942	0.936
TCTGCTAGGTCAACGATGGTCAGCTACTCTGCTA	3.16	2.86	-0.273	1.48	-0.302	3.3	2.4	3.05	1.62	2.47	4.3	4.17	-0.186	-0.6	0.254	1.42	-0.802	1.93	-0.564	4.14
CCTGCTAAGTCAATGGTCAGCTAAAGCAGCTCGC	-0.665	-0.355	-0.545	-0.517	-0.617	-0.254	-0.271	0.314	-0.862	0.0482	0.121	-0.663	-1.16	-0.747	-0.2	-0.405	-0.531	-0.153	-0.807	0.498
CCTACTGGGCCGCGAAAGGTCATTGATTCAGTGA	3.37	4.49	3.63	3.85	0.0149	4.35	1.94	3.69	0.701	2.76	2.81	3.04	-1.14	-0.345	3.03	5.13	1.47	5.27	0.0232	3.81
GCTTTTAGATCAAGGTTAAGAAAGACTAAGCTAA	0.411	1.15	-0.245	0.993	0.252	1.49	0.495	1.1	0.053	0.706	0.974	0.787	0.785	0.404	0.294	0.507	0.294	1.07	0.203	1.04
TTACCAAGGTGAGCTGAGGTCCTTGATCCAACTC	0.6	-0.364	-0.744	-0.383	-1.22	0.604	-0.286	0.115	-0.357	-0.0305	0.555	1.8	-0.248	-1.12	-0.702	1.26	-0.737	0.613	-1.39	1.04
TCTATTAGATGATTAGGGCAACCGAAACAGCGGA	0.507	0.432	0.054	0.49	0.329	0.871	0.674	1.88	3.31	2.68	2.02	1.09	0.897	0.561	0.156	0.4	-0.123	0.416	0.326	0.703
GACACAGGGTCAAGGCCAGAGTACGCGTATTGAT	6.96	4.02	-0.483	3.38	-0.662	5.47	5.53	5.57	1.65	4.01	2.25	3.61	0.42	-0.363	1.5	3.91	0.315	4.77	0.257	4.41
CAAACTAGGTCAAGAGGTCAATGTCCGCTTCCCG	6.4	6.19	5.74	4.72	1.58	6.11	9.5	7.94	6.68	8	8.38	8.12	2.46	0.644	3.95	5.63	1.52	6.79	2.12	5.3
